From the supplement of paper PMC6555819

What was measured:
Test in all cases: PBM binding z-score (relative to random genomic background probes); higher = stronger binding; sequences stand for … in GC…GCGATTGACAGCGTAGAATGAAGG
[1] = system: FXR:RXRa (NR concentration 270 nM, RXRa partner concentration 90 nM)
How it was run: (§1)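 The probes on custom Agilent 4×180K protein-binding microarrays were double-stranded, with 34-nt variable regions bearing direct-repeat seeds, single-nucleotide variants, half-site ablations and random human genomic background sequences. Incubation lasted 1 h with ligand-free nuclear receptor dimers in PBS pH 7.4, 2% milk, 0.02% Triton X-100, 1 mM DTT, 0.2 mg/mL BSA and 0.4 mg/ml salmon testes DNA. Antibodies against each partner (one per run) detected bound dimers, and fluorescence scans were regression-normalized. Binding z-scores take the random background probes as reference.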

[2] = system: LXRa:RXRa (NR concentration 270 nM, RXRa partner concentration 90 nM)
How it was run: as §1

[3] = system: LXRa homodimer (NR concentration 270 nM)
How it was run: as §1

[4] = system: LXRb:RXRa (NR concentration 270 nM, RXRa partner concentration 90 nM)
How it was run: as §1

[5] = system: LXRb homodimer (NR concentration 270 nM)
How it was run: as §1

[6] = system: PPARa:RXRa (NR concentration 270 nM, RXRa partner concentration 90 nM)
How it was run: as §1

[7] = system: PPARg:RXRa (NR concentration 180 nM, RXRa partner concentration 90 nM)
How it was run: as §1

[8] = system: PPARg:RXRa 270nM:90nM, anti-RXR (NR concentration 270 nM, RXRa partner concentration 90 nM)
How it was run: as §1

[9] = system: PPARg:RXRa 30nM:10nM, anti-RXR (NR concentration 30 nM, RXRa partner concentration 10 nM)
How it was run: as §1

[10] = system: PPARg:RXRa 90nM:30nM, anti-RXR (NR concentration 90 nM, RXRa partner concentration 30 nM)
How it was run: as §1

Sequence	PBM binding z-score [1]	PBM binding z-score [2]	PBM binding z-score [3]	PBM binding z-score [4]	PBM binding z-score [5]	PBM binding z-score [6]	PBM binding z-score [7]	PBM binding z-score [8]	PBM binding z-score [9]	PBM binding z-score [10]
AATATTAGTTGACTTAGGGCAACCGATACGACGC	0.123	0.163	0.741	0.405	0.26	0.162	1.09	0.355	0.448	0.286
ACTTGCAGGCCAAGGGTCACTCAAGATTAGTCCG	2.94	2.83	0.304	2.98	0.0149	4.99	8.46	7.35	6.52	7.71
ACTATTAGTTGAGACGAGGGAAACCGATAGGTTG	0.194	0.0182	-0.36	-0.399	-0.0748	-0.349	0.531	-0.165	0.215	0.291
CAAACTAGGTCACCGGAACGTCAAAGTCCGCATG	4.29	3.3	0.469	2.42	0.773	5.75	8.87	7.2	4.82	6.94
GCGACTGGGGCTTCAGCAGGTTACCATAACTTAA	-0.296	-0.21	-0.373	0.63	-0.572	0.478	-0.166	-0.624	-0.435	-0.762
AGACTGAGGTTACCAAAGATCAGGGAAACGCTTG	1.67	5.98	-0.277	3	-0.462	2.79	1.29	1.54	0.351	1.05
ACAAGCAGGCCAAGTTTGGGTCACTCAAACAAAG	0.226	0.181	-0.641	0.53	-0.924	1.51	0.101	0.443	-0.289	0.124
CGTCCAAGGTCAAAGAGGTCAGTGAATGCCGAGT	7.54	6.09	4.44	5.48	1.51	5.88	5.22	5.89	2.41	4.63
CAAACTAGGTTACCGGAAGGTCAAAGTCCGCATG	4.06	5.04	4.5	4.05	1.13	4.85	6.22	5.55	2.78	4.83
AGTCCAAGTTCATCTAGGTAACGTAAGATATGCT	3.42	3.23	1.19	1.62	0.287	2.59	1.45	1.61	0.523	0.991
TCTTGTACATCAAAGGTTAAGAAAGCCGAAGCCT	1.52	2.15	0.446	2	0.657	2.92	2.52	4.42	3.95	4.35
CCTAGCAGGACAGGGTCACTCAAGCATTTCGCTT	2.28	1.99	-0.28	2.4	-0.799	3.41	0.993	1.68	-0.413	0.404
TGAATGAGGTTAAAGATCAGAGAACGTGGCGTCG	3.2	2.25	-0.274	1.7	0.104	4.43	6.08	6.65	5.22	6.58
TCTGCTAGGTCAACGATAGTCAGCTAATCTGCTA	3.23	2.35	-0.23	1.4	-0.0504	3.14	2.53	3.15	1.95	2.82
CGTCCAAGGACATAGGAGGTCAGTGAAGACAGAT	1.5	1.47	1.23	1.26	-0.58	2.02	0.76	0.564	0.000734	0.268
TGTCCAAGTTCAAAGGTAACGTAAGTATCCACAC	4.56	4.49	1.09	3.06	0.689	4.29	4	4.65	2.1	4.16
ATCTCTAGGTAACTAAGTTCAGTGAATGCCGAAC	0.51	0.962	1.22	1.02	0.792	1.32	0.573	0.892	0.181	0.816
AGAATGAAGTTATACGTAGATCAGGGAAGAAAGT	-0.499	-0.297	-0.439	-0.59	-0.391	-0.311	0.842	-0.228	0.0525	-0.163
CCTAGTTGGTCAGGAGCTCACACACCGGATATGA	-0.0186	-0.0451	0.119	-0.266	0.143	-0.0186	0.636	0.361	-0.291	-0.0665
TCTTGTAGATCAAGCAGGTTAAGACAGCCTGAGT	0.233	0.271	-0.132	0.33	-0.3	0.76	0.0477	1.3	2.29	1.76
TCTTTTAGATCAGCAGGTTAAGAAAGCTGGCCAA	0.304	0.549	-0.247	0.44	0.139	0.889	-0.5	1.65	3.33	2.36
CAAACTAGATCAAGAGGTCAAAGTCCGCTTCCCG	4.72	5.55	6.71	5.21	1.87	5.77	4.08	4.85	2.67	4.71
TCATATAGGTAATACTGGTGAAAGTCGGCATCTA	0.82	1	0.397	0.738	0.101	1.29	0.902	2.27	3.82	3.28
